From PubChem BioAssay (Tox21)
Where “and” joins values, the source holds several entries; their conditions need not be identical. Equal entries are not always repeated. Inconclusive results are not listed. Entries that show only a call come without a potency. Some compounds were tested as several samples or in several runs, with calls that do not always agree. Calls of active or inactive are those of the source. Unless noted, calls follow the shape of the dose curve; as a rule, active = well fitted curve in the direction sought with a large enough effect in the repeat runs; inconclusive = weak or mixed curves; inactive = no such curve, though single readings can be large; an effect the other way counts as inactive or inconclusive.

How the values were obtained:
[1] = qHTS assay to identify small molecule antagonists of the sonic hedgehog signaling (Shh) pathway (AID 1259369; calls by dose curve; also: nearly all actives have a fitted effect of over 45% in size); details: NIH/3T3 Gli1-Luc reporter, Shh antagonist, luminescence 24 h; series mostly up to 92.4 µM
How it was run: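 For antagonist detection, the reporter line received test compounds together with conditioned medium, incubated 24hr at 37 C, 5% CO2, then luminescence was recorded following 30min room-temperature luciferase reagent incubation.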

[2] = qHTS assay to identify small molecule agonists of the androgen receptor (AR) signaling pathway in the presence of an antagonist - cell viability counter screen (AID 1259379); details: MDA-kb2 viability, CellTiter-Fluor, 16 h; series mostly up to 92.4 µM;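 also: MDA-kb2 human breast cancer cells carrying an MMTV luciferase reporter; nearly all actives have a fitted effect of over 25% in size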
How it was run: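 Seed MDA-kb2 at 3,000 cells/well; incubate 5 hr, 37C, 0% CO2. Add nilutamide to 3.0uM final, then pin compounds at 15 concentrations. Incubate 16 hr. Add CellTiter-Fluor at 15 hr, read fluorescence after 1 hr.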

[3] = qHTS assay to identify small molecule agonists of the estrogen receptor beta (ER-beta) signaling pathway - cell viability counter screen (AID 1259380); details: ER-beta-bla HEK293T viability, CellTiter-Glo luminescence, 16 h; series mostly up to 92.4 µM; also: nearly all actives have a fitted effect of over 30% in size; also: potency is read from the fitted curve at half-maximal effect
How it was run: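 CellTiter-Glo read, 30 min RT, same wells as bla assay; cells ER-beta-UAS-bla HEK293T; 16 hr compound, 37C; medium 2% charcoal-stripped FBS.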

[4] = qHTS assay to identify small molecule antagonists of the estrogen receptor beta (ER-beta) signaling pathway - cell viability counter screen (AID 1259382); details: ER-beta-UAS-bla HEK293T viability, CellTiter-Glo luminescence, 16 h; series mostly up to 92.4 µM; also: nearly all actives have a fitted effect of over 55% in size; also: potency is read from the fitted curve at half-maximal effect
How it was run: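 In this multiplexed counter screen, cells were seeded at 2,000 per well in medium with 2% charcoal-stripped FBS and incubated 6 hr before compound and 1nM final E2 were added. Sixteen hours later, ATP-based luminescence reported viability.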

[5] = qHTS assay to identify small molecule agonists or antagonists of the thyroid stimulating hormone receptor (TSHR) signaling pathway - wild type cell line counter screen (AID 1259384; calls by dose curve); details: HEK293 wild type, cAMP HTRF counter-screen; series mostly up to 92.4 µM
How it was run: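 Counter screen in untransfected Hek293: compounds (15-point titration, triplicate) plus phosphodiesterase inhibitor Ro20-1724 added after 18 h plating; 30 min RT. Intracellular cAMP via competitive d2/cryptate immunoassay, 1 h incubation.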

[6] = qHTS assay to identify small molecule agonists of the estrogen receptor alpha (ER-alpha) signaling pathway in the presence of an antagonist - cell viability counter screen (AID 1259386); details: VM7Luc4E2 viability, CellTiter-Fluor fluorescence, 22 h; series mostly up to 92.4 µM;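 also: cells exposed to compounds for 22 h at 37 °C before the viability read; nearly all actives have a fitted effect of over 30% in size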
How it was run: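 Viability counter screen using VM7Luc4E2 (full-length ER-alpha, four ERE-luciferase). The cells were treated with compounds alongside ICI-182,780 10.0nM for 22hr, and live-cell protease fluorescence was quantified with CellTiter-Fluor.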

[7] = biological target: Progesterone receptor (Homo sapiens) (UniProt P06401); assay: qHTS assay to identify small molecule agonists of the progesterone receptor (PR) signaling pathway (AID 1346784; calls by dose curve; also: nearly all actives have a fitted effect of over 30% in size; also: potency is read from the fitted curve at half-maximal effect); details: PR-UAS-bla HEK293T, beta-lactamase FRET ratio, 16 h; series mostly up to 92.4 µM
Sequence of Progesterone receptor (Homo sapiens) (P06401 whole entry, looked up): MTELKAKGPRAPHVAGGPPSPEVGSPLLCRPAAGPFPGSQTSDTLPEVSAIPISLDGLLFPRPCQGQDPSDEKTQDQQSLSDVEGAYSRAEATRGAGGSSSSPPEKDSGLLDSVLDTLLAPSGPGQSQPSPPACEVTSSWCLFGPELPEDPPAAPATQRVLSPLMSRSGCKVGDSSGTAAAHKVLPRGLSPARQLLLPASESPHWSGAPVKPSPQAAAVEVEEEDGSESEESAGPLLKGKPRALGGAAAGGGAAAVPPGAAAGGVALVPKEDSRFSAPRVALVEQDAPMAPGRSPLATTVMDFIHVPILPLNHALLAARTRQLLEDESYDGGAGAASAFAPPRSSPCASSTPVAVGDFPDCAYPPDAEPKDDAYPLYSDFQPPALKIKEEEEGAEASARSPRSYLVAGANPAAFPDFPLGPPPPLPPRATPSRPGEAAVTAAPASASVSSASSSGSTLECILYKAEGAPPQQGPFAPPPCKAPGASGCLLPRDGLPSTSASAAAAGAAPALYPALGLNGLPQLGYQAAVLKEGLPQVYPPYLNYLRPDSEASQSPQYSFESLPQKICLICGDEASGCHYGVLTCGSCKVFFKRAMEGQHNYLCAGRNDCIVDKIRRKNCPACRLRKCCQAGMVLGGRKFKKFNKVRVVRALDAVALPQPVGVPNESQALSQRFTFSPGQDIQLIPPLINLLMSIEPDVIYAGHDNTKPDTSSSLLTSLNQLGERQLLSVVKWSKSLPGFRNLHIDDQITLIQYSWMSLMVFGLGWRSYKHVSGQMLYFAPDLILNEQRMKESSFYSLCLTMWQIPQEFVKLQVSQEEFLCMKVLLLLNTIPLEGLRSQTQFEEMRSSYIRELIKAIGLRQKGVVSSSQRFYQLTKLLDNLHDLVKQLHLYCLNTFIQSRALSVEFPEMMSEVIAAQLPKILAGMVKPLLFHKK
How it was run: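 Using charcoal-stripped serum (2%) to limit endogenous steroids, PR-UAS-bla HEK 293T cells received compounds for 16 hr at 37C after 6 hr plating; beta-lactamase FRET fluorescence was recorded following 2 hr substrate loading at room temperature.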

[8] = biological target: Progesterone receptor (Homo sapiens) (UniProt P06401); assay: qHTS assay to identify small molecule antagonists of the progesterone receptor (PR) signaling pathway (AID 1346795; active = well fitted inhibition curve with a large enough effect in the signal ratio in the repeat runs, not every such curve was filed as active; the % refers to the signal ratio); details: PR-UAS-bla HEK293T, beta-lactamase FRET ratio, 16 h; series mostly up to 92.4 µM
How it was run: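 Inhibition of R5020-induced (1 nM final) beta-lactamase reporter signal in PR-UAS-bla HEK293T cells was scored by FRET fluorescence after overnight (16 hr) compound treatment.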

[9] = qHTS assay to identify small molecule antagonists of the progesterone receptor (PR) signaling pathway - cell viability counter screen (AID 1346798); details: PR-UAS-bla HEK293T viability, CellTiter-Glo luminescence, 16 h; series mostly up to 92.4 µM; also: nearly all actives have a fitted effect of over 50% in size
How it was run: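 ATP content as viability readout: CellTiter-Glo luminescence, 30 min room temperature, in PR-UAS-bla HEK293T cells after 16 hr compound/R5020 treatment at 37C and 5% CO2.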

[10] = qHTS assay to identify small molecule agonists of the progesterone receptor (PR) signaling pathway - cell viability counter screen (AID 1346799; calls by dose curve; also: nearly all actives have a fitted effect of over 45% in size); details: PR-UAS-bla HEK293T viability, CellTiter-Glo luminescence, 16 h; series mostly up to 92.4 µM
How it was run: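 Cytotoxicity in PR-bla HEK293T cells: 16 h compound, 37C; CellTiter-Glo added post-FRET read; luminescence after 30 min RT.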

[11] = qHTS assay to identify small molecule antagonists of the TGF-beta/Smad signaling pathway - cell viability counter screen (AID 1346824); details: SBE-bla HEK293T viability, CellTiter-Glo luminescence; series mostly up to 76.8 µM; also: nearly all actives have a fitted effect of over 50% in size
How it was run: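 Cytotoxicity counter-screen run in the same wells as the beta-lactamase Smad reporter read: CellTiter-Glo luminescence after 30 min at room temperature. HEK 293T SBE-bla cells had 5 hr compound exposure at 37 C with TGF-beta1 (0.25 ng/mL stock).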

[12] = qHTS assay to identify small molecule agonists of the TGF-beta/Smad signaling pathway - cell viability counter screen (AID 1346829); details: SBE-bla HEK293T viability, CellTiter-Glo luminescence, 5 h; series mostly up to 76.8 µM; also: top concentration of the series differs between compounds; nearly all actives have a fitted effect of over 45% in size
How it was run: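 Cytotoxicity counter screen: CellTiter-Glo luminescence (30 min, room temperature) measured in the SBE-bla HEK 293T reporter wells after 5 hr compound treatment at 37 C and the 2 hr substrate step.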

[13] = biological target: Thyrotropin-releasing hormone receptor (Homo sapiens) (UniProt P34981); assay: qHTS assay to identify small molecule antagonists of the thyrotropin-releasing hormone receptor (TRHR) signaling pathway (AID 1346877; active = well fitted inhibition curve with a large enough effect in the repeat runs, not every such curve was filed as active); details: TRHR-HEK293, TRH-induced calcium fluorescence, antagonist mode; series mostly up to 51.3 µM
Sequence of Thyrotropin-releasing hormone receptor (Homo sapiens) (P34981 whole entry, looked up): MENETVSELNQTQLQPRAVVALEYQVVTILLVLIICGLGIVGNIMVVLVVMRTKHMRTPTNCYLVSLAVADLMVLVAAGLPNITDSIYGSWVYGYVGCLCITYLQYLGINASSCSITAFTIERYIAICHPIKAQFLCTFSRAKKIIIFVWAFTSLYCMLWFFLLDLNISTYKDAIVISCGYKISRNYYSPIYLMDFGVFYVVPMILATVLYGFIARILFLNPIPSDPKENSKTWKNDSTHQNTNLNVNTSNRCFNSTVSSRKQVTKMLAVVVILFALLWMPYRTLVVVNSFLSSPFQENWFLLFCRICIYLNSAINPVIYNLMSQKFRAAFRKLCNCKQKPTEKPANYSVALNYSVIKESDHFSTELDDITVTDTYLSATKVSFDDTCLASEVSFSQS
How it was run: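 Following an 18 h incubation at 37 °C and a 2 h calcium dye load, TRHR-HEK293 cells were exposed to compound (5 min, room temperature) and challenged with TRH, 1 nM final.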

[14] = biological target: Thyrotropin-releasing hormone receptor (Homo sapiens) (UniProt P34981); assay: qHTS assay to identify small molecule agonists of the thyrotropin-releasing hormone receptor (TRHR) signaling pathway (AID 1346891; calls by dose curve;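 also: HEK293 cells expressing TRHR with calcium dye readout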); details: TRHR-HEK293 calcium fluorescence, agonist mode; series mostly up to 57.6 µM
How it was run: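 In 1536-format, 1500 TRHR-Hek293 cells per well grew 18 h, took up calcium dye for 2 h at 37 °C, received compound, and were read kinetically; 15-point titrations, triplicates.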

[15] = biological target: Estrogen receptor beta (Homo sapiens) (UniProt Q92731); assay: qHTS assay to identify small molecule agonists of the estrogen receptor beta (ER-beta) signaling pathway (AID 1259377; active = well fitted activation curve with a large enough effect in the signal ratio in the repeat runs, not every such curve was filed as active; the % refers to the signal ratio); details: ER-beta-UAS-bla HEK293T, beta-lactamase FRET ratio, 16 h; series mostly up to 92.4 µM
Sequence of Estrogen receptor beta (Homo sapiens) (Q92731 whole entry, looked up): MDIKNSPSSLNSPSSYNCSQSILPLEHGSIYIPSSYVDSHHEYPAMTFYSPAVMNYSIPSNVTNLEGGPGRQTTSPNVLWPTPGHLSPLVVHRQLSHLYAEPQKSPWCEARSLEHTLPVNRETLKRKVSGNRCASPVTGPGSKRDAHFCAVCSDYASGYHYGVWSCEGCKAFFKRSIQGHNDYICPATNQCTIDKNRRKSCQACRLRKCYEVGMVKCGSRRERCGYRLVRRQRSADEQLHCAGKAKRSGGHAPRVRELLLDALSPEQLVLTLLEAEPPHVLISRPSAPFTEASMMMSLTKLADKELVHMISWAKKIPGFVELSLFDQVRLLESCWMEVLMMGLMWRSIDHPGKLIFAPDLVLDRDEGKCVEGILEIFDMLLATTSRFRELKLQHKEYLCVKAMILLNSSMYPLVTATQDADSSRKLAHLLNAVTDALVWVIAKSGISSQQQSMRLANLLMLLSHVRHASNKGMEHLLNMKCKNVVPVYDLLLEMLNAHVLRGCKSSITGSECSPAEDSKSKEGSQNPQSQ
How it was run: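 In HEK293T cells bearing a UAS-beta-lactamase reporter under ER-beta control, DMSO-delivered compounds were incubated for 16 hr at 37C. Activity was detected as fluorescence 2 hours after LiveBLAzer B/G FRET substrate addition.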

[16] = biological target: Estrogen receptor beta (Homo sapiens) (UniProt Q92731); assay: qHTS assay to identify small molecule antagonists of the estrogen receptor beta (ER-beta) signaling pathway (AID 1259378; active = well fitted inhibition curve with a large enough effect in the signal ratio in the repeat runs, not every such curve was filed as active; the % refers to the signal ratio); details: ER-beta-UAS-bla HEK293T, beta-lactamase FRET ratio, 16 h; series mostly up to 92.4 µM
How it was run: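 Antagonist mode: compounds added to beta-lactamase reporter HEK293T ER-beta-UAS cells stimulated with E2 (1nM final), 16 hr at 37C. LiveBLAzer B/G FRET substrate, 2 hours room temperature, fluorescence read-out.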

[17] = biological target: Estrogen receptor (Homo sapiens) (UniProt P03372); assay: qHTS assay to identify small molecule agonists of the estrogen receptor alpha (ER-alpha) signaling pathway in the presence of an antagonist (AID 1259383; calls by dose curve; also: top concentration of the series differs between compounds; nearly all actives have a fitted effect of over 15% in size); details: VM7Luc4E2 cells, ERE-luciferase, +ICI-182,780, 22 h; series mostly up to 92.4 µM
Sequence of Estrogen receptor (Homo sapiens) (P03372 whole entry, looked up): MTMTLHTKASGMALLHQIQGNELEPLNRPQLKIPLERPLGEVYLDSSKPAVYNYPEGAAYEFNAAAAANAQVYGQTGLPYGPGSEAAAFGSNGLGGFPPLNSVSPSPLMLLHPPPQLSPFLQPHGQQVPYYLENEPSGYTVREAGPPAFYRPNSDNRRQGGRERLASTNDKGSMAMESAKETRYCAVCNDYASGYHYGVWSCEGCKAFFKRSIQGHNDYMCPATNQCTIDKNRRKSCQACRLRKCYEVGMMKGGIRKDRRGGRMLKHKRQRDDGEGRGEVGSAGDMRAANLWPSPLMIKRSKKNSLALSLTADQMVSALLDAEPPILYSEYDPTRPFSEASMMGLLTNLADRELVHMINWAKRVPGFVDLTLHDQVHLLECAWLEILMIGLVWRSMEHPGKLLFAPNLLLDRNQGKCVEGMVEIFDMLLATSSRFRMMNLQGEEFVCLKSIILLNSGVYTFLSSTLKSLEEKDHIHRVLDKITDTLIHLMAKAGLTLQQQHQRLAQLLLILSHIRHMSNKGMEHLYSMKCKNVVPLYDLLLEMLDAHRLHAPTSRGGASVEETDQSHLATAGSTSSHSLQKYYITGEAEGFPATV
How it was run: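 Stably transfected VM7Luc4E2 reporter cells, kept 5 days in charcoal-stripped serum, received ICI-182,780 at 10.0nM final before compound addition. Following 22hr incubation at 37C and 5% CO2, luciferase signal was read by luminescence.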

[18] = biological target: Thyrotropin receptor (Homo sapiens) (UniProt P16473); assay: qHTS assay to identify small molecule antagonists of the thyroid stimulating hormone receptor (TSHR) signaling pathway (AID 1259385; calls by dose curve; also: nearly all actives have a fitted effect of over 20% in size); details: TSHR-HEK293 cAMP HTRF, TSH-stimulated antagonist mode; series mostly up to 92.4 µM
Sequence of Thyrotropin receptor (Homo sapiens) (P16473 whole entry, looked up): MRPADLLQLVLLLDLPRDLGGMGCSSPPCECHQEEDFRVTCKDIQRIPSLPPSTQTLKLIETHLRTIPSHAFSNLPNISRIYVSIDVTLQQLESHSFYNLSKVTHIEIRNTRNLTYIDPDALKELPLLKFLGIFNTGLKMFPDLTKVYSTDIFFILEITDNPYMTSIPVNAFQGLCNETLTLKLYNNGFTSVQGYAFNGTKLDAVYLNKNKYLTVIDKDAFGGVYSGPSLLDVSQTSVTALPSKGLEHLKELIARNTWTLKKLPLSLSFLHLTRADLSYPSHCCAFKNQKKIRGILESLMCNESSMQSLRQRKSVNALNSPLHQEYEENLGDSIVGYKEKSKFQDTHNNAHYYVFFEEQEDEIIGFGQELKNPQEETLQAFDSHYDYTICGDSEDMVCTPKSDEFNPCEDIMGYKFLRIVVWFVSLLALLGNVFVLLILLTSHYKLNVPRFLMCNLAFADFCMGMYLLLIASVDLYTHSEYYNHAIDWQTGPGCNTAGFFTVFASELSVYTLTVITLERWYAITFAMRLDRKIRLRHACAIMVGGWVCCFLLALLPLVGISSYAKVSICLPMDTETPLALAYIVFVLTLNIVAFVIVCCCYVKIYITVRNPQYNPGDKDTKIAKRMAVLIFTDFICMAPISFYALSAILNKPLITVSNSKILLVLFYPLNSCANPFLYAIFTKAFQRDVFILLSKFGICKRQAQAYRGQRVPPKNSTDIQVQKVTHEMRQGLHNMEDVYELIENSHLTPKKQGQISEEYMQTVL
How it was run: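 Antagonist mode: compound-treated TSHR-expressing HEK293 cells were stimulated with 1.5 ng/mL TSH (final) in presence of Ro20-1724 for 30 min at RT. HTRF cAMP detection after 1 h; each compound tested at 15 concentrations, triplicate.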

[19] = qHTS assay to identify small molecule agonists of the TGF-beta/Smad signaling pathway (AID 1346859; active = well fitted activation curve with a large enough effect in the signal ratio in the repeat runs, not every such curve was filed as active; the % refers to the signal ratio); details: SBE-bla HEK293T, TGF-beta/Smad beta-lactamase reporter, 5 h; series mostly up to 76.8 µM
How it was run: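 Stable Smad binding element-beta-lactamase HEK 293T cells; 5 hr compound exposure at 37 C under 5% CO2; 2 hr room-temperature substrate step; fluorescence excited at 405 nm, collected at 460 nm and 530 nm.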

[20] = biological target: Androgen receptor (Homo sapiens) (UniProt P10275); assay: qHTS assay to identify small molecule agonists of the androgen receptor (AR) signaling pathway in the presence of an antagonist (AID 1259381; calls by dose curve; also: nearly all actives have a fitted effect of over 15% in size); details: MDA-kb2 MMTV-luciferase, AR agonist + nilutamide, 16 h; series mostly up to 92.4 µM
Sequence of Androgen receptor (Homo sapiens) (P10275 whole entry, looked up): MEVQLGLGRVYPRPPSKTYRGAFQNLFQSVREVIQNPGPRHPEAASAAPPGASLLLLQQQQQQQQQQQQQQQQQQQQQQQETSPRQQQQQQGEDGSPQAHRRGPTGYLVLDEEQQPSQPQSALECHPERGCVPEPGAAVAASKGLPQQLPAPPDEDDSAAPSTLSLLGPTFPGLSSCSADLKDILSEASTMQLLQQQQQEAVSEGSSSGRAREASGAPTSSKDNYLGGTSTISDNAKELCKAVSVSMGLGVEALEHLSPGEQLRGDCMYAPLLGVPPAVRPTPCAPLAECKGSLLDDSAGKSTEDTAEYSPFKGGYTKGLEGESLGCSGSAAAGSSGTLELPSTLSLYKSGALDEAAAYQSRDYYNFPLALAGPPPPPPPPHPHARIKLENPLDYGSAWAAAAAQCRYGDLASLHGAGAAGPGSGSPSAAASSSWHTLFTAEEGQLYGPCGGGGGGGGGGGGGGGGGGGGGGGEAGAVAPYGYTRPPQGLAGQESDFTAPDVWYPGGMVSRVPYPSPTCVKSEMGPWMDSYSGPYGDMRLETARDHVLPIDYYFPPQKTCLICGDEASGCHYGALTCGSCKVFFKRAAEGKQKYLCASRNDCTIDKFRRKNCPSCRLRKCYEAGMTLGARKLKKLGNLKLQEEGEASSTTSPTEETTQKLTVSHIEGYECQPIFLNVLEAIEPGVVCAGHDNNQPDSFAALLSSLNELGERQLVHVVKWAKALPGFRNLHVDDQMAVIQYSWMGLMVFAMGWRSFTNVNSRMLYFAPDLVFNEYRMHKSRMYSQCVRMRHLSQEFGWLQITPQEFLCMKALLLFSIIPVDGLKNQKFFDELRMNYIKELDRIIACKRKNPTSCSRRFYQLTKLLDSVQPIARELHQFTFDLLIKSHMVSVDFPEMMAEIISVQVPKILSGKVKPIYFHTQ
How it was run: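 Test compounds at 15 concentrations were incubated for 16hr with MDA-kb2 reporter cells in presence of 3.0uM nilutamide (final). Signal: ONE-Glo luciferase luminescence.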

With Cc1cccc2n[nH]nc12 the Potency [1] was “inactive”, the Potency [2] was “inactive” and the Potency [3] was “inactive”. For the same molecule, the Potency [4] was “inactive”, the Potency [5] was “inactive” and the Potency [6] was “inactive”. For the same molecule, the Potency [7] was “inactive”, the Potency [8] was “inactive” and the Potency [9] was “inactive”. The Potency [10] was “inactive”, the Potency [11] was “inactive” and the Potency [12] was “inactive”. The Potency [13] was “inactive” and the Potency [14] was “inactive”.
With CC(C)(C)c1ccc(O)c(C(C)(C)C)c1 the outcome [15] was “inactive”, the Potency [16] was “inactive” and the Potency [2] was “inactive”. The Potency [3] was 48.4 µM (active) and 54.5 µM (active), the Potency [4] was 60.9 µM (active) and the Potency [17] was “inactive”. The Potency [5] was “inactive”, the Potency [18] was “inactive” and the Potency [6] was “inactive”. For the same molecule, the Potency [7] was “inactive”, the Potency [11] was “inactive” and the outcome [19] was “inactive”. For the same molecule, the Potency [14] was “inactive”.
In the case of CCOc1ccc2c(c1)C(C)=CC(C)(C)N2, the Potency [2] is reported as “inactive”, the Potency [3] is reported as “inactive” and the Potency [20] is reported as “inactive”. For the same molecule, the Potency [4] was “inactive”, the Potency [17] was “inactive” and the Potency [5] was “inactive”. For the same molecule, the Potency [18] was “inactive”, the Potency [6] was “inactive” and the Potency [7] was “inactive”. For the same molecule, the Potency [9] was “inactive”, the Potency [10] was “inactive” and the Potency [11] was “inactive”. The Potency [13] was “inactive” and the Potency [14] was “inactive”.
In the case of CC(C)(C)NCC(O)COc1ccccc1OCC1CCCO1 (stereo not given), the outcome [15] is reported as “inactive”, the Potency [16] is reported as “inactive” and the Potency [2] is reported as “inactive”. The Potency [3] was “inactive”, the Potency [4] was “inactive” and the Potency [17] was “inactive”. The Potency [5] was “inactive”, the Potency [18] was “inactive” and the Potency [6] was “inactive”. For the same molecule, the Potency [7] was “inactive”, the Potency [8] was “inactive” and the Potency [9] was “inactive”. For the same molecule, the Potency [10] was “inactive”, the Potency [11] was “inactive” and the Potency [12] was “inactive”. For the same molecule, the outcome [19] was “inactive”, the Potency [13] was “inactive” and the Potency [14] was “inactive”.
In the case of [Cl][In]([Cl])[Cl], the Potency [2] is reported as “inactive”, the Potency [4] is reported as “inactive” and the Potency [17] is reported as “inactive”. For the same molecule, the Potency [6] was “inactive”, the Potency [7] was “inactive and 27.3 µM (active)” and the Potency [8] was “inactive”. The Potency [11] was “inactive”, the Potency [12] was “inactive” and the outcome [19] was “inactive”. For the same molecule, the Potency [13] was “inactive” and the Potency [14] was “inactive”.
